Shown are actives, neighbours in structure and some others; about 19% of the full set was active somewhere.
TDP1 cell noCPT: qHTS for Inhibitors of human tyrosyl-DNA phosphodiesterase 1 (TDP1): qHTS in cells in absence of CPT; DT40 Tdp1-/- hTDP1 cells, no CPT, ATP luminescence, 48 h; Potency, µM (titrated, usually from 46.2 µM), for inactives: top-dose activity change, negative = growth inhibition, most hits filed as inhibitors; hit rate 15% among 420,000; AID 686978, 2013; also: potency is read from the fitted curve at half-maximal effect; nearly all actives have a fitted effect of over 55% in size
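Readout: luminescence from CellTiter-Glo after 30 min in the dark at RT. Cells: DT40 Tdp1-/- with stable hTDP1, 400/well. Exposure: compounds alone, ≥48 hr, 37 °C.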
HT1080 IDH1KD tx: toxicity to HT-1080 IDH1 knockdown cells (counter line); HT-1080 IDH1 knockdown viability, ATP luminescence, 48 h; hit rate 2% among 360,000; Potency, µM (doses to about 46.1 µM), inactives show top-dose activity, negative = toxicity, actives largely listed as cytotoxic;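 also: potency is read from the fitted curve at half-maximal effect; 0% = DMSO wells and -100% = cell-free medium wells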
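Cytotoxicity counter-line: IDH1KD HT-1080, 48 h, CellTiter-Glo. Curves classed by r2, magnitude and activity.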
IL1B secr inh: inhibitors of inflammasome signaling (IL-1 beta secretion); THP-1 LPS/ATP IL-1B secretion, AlphaLISA, 16 h; active compounds read low; activity change, % at 57.5 µM; hit rate 4.7% among 360,000; in the data active = activity change below about -50%; inconclusive = mostly about -30% to -49%
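THP-1 cells pretreated 1 hr with compounds (up to 57.5 uM final), then stimulated with LPS (250 ng/mL final) plus ATP (1.25 mM final); secreted IL-1B measured by AlphaLISA after 16 hr, decreased signal indicating inhibition.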
DT40 TDP1 CPT: DT40-hTDP1 cell growth loss with CPT; chicken DT40 Tdp1-/-;hTDP1 cells + 20 nM CPT, ATP luminescence, 48 h; hit rate 12% among 420,000; Potency, µM (highest dose often 46.2 µM), without a hit: at the top dose activity change, negative = growth inhibition, hits mostly inhibitors; also: potency is read from the fitted curve at half-maximal effect; nearly all actives have a fitted effect of over 55% in size
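Chicken DT40 Tdp1-/- cells stably complemented with human TDP1 were seeded at 400 cells/well in medium containing 20 nM camptothecin, exposed to pin-transferred compounds, and grown at 37 °C for at least 48 hr. Viability was read as ATP luminescence.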
HT1080-NT tox: kills 2HG-producing HT-1080-NT fibrosarcoma cells; HT-1080-NT fibrosarcoma viability, CellTiter-Glo ATP luminescence, 48 h; Potency, µM (doses to about 46.1 µM), for inactives: at the highest dose activity, negative = less viability, actives largely listed as cytotoxic; hit rate 1.6% among 360,000; AID 686970;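 also: NT is the 2HG producing partner of a matched IDH1 knockdown line; potency is read from the fitted curve at half-maximal effect; 0% = DMSO-treated cells and -100% = media-only wells without cells; nearly all actives have a fitted effect of over 55% in size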
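Fibrosarcoma NT cells, 750 per well in 5% FBS RPMI, were exposed to compound for 48 hours. Viability: CellTiter-Glo luminescence.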
Active calls of the source: *; [ ] = another dose, or the depositor's remark. Unless noted, calls follow the shape of the dose curve; as a rule, active = well fitted curve in the direction sought with a large enough effect; inconclusive = small, poorly fitted or top-dose-only effect, or another doubt; inactive = no such curve, though single readings can be large; an effect the other way counts as inactive or inconclusive. Unless noted, % is scaled to controls: 0 for no effect and ±100 for the full control effect.

How did Cc1cccc(C)c1NC(=O)C(C)n1c(-c2ccc(=O)[nH]c2)nc2ccccc21 (stereo unspecified) do in these assays?
TDP1 cell noCPT: -16%; HT1080 IDH1KD tx: 9%; IL1B secr inh: 28; DT40 TDP1 CPT: -12%; HT1080-NT tox: 0%

Results for CN1CCN(c2nc3c(c(=O)n(C)c(=O)n3C)n2Cc2ccccc2)CC1 ?
TDP1 cell noCPT: 12%; HT1080 IDH1KD tx: -3%; IL1B secr inh: -6; DT40 TDP1 CPT: -10%; HT1080-NT tox: -3%

What do the screens show for `Cc1ccc(OCc2nc3ccccc3n2C(C(=O)Nc2c(C)cccc2C)C2CC2)cc1` (stereo unspecified)?
TDP1 cell noCPT: inconclusive; HT1080 IDH1KD tx: inconclusive; IL1B secr inh: -18; DT40 TDP1 CPT: inconclusive; HT1080-NT tox: inconclusive

What do the screens show for `Cc1ccc2c(Cl)cc(Cl)c(OCC(=O)Nc3cc(S(=O)(=O)N(C)C)ccc3C)c2n1`?
TDP1 cell noCPT: 15µM*; HT1080 IDH1KD tx: -23%; IL1B secr inh: inconclusive; DT40 TDP1 CPT: 23µM*; HT1080-NT tox: -13%

Results for O=C(NNC(=S)Nc1ccc(Cl)c(Cl)c1)c1ccccn1 ?
TDP1 cell noCPT: 1.5µM*; HT1080 IDH1KD tx: inconclusive; IL1B secr inh: 101; DT40 TDP1 CPT: 2.9µM*; HT1080-NT tox: -19%

What do the screens show for `CC(C)(C)OC(=O)C[C@H]1C/C=C\C[C@H](CC(=O)N[C@@H](CO)Cc2ccccc2)C(=O)N[C@H](C(C)(C)C)COC1=O`?
TDP1 cell noCPT: inconclusive; HT1080 IDH1KD tx: 0%; IL1B secr inh: -22; DT40 TDP1 CPT: inconclusive; HT1080-NT tox: 2%

How did CN(C)c1ccc(CNc2ccccn2)cc1 do in these assays?
TDP1 cell noCPT: inconclusive; HT1080 IDH1KD tx: 23%; IL1B secr inh: -9; DT40 TDP1 CPT: -23%; HT1080-NT tox: 13%

What do the screens show for `Cc1ccc(NC(=O)Cn2c(=O)n(Cc3ccc4c(c3)OCO4)c(=O)c3ccc(C(=O)NC4CCCCC4)cc32)c(C)c1`?
TDP1 cell noCPT: inconclusive; DT40 TDP1 CPT: 2.1µM*

What do the screens show for `CCCOc1ccccc1C1CC(=O)NC2=C1C(=O)CCC2` (stereo unspecified)?
TDP1 cell noCPT: 4.1µM*; HT1080 IDH1KD tx: 8.2µM*; IL1B secr inh: 53; DT40 TDP1 CPT: 4.1µM*; HT1080-NT tox: 12µM*

How did Cc1c(N=Cc2c(O)n(Cc3ccco3)c(=O)c3ccccc23)c(=O)n(-c2ccccc2)n1C do in these assays?
TDP1 cell noCPT: inconclusive; HT1080 IDH1KD tx: 1%[9.24 µM]; IL1B secr inh: 5; DT40 TDP1 CPT: 21µM*; HT1080-NT tox: -23%

What do the screens show for `O=C(Nc1nnc(-c2ccc(Cl)cc2)o1)C1CCCCC1`?
TDP1 cell noCPT: 18µM*; HT1080 IDH1KD tx: -6%; IL1B secr inh: 8; DT40 TDP1 CPT: inconclusive; HT1080-NT tox: 11%

How did O=C(COC(=O)C1C2CC3OC(=O)C1C3C2)Nc1ccccc1 (stereo unspecified) do in these assays?
TDP1 cell noCPT: -8%; HT1080 IDH1KD tx: 14%; IL1B secr inh: -1; DT40 TDP1 CPT: -15%; HT1080-NT tox: 12%

How did COc1cccc(-c2nc(CS(=O)CC(=O)NC(C)CCc3ccccc3)c(C)o2)c1 (stereo unspecified) do in these assays?
TDP1 cell noCPT: -29%; HT1080 IDH1KD tx: -1%; IL1B secr inh: 10; DT40 TDP1 CPT: inconclusive; HT1080-NT tox: -9%

What do the screens show for `O=C(c1ccc(CS(=O)Cc2ccc(Cl)cc2)o1)N1CCN(c2ccc(F)cc2)CC1` (stereo unspecified)?
TDP1 cell noCPT: -3%; HT1080 IDH1KD tx: -11%; IL1B secr inh: inconclusive; DT40 TDP1 CPT: inconclusive; HT1080-NT tox: -19%

Results for O=[N+]([O-])c1cc(-c2csc(NCCc3nc4cc(Cl)c(N5CCCCC5)cc4n3CCCO)n2)ccc1Cl ?
TDP1 cell noCPT: 16µM*; HT1080 IDH1KD tx: -21%; IL1B secr inh: 6; DT40 TDP1 CPT: inconclusive; HT1080-NT tox: -21%

What do the screens show for `COC(=O)c1cc(S(=O)(=O)Nc2cccc(-c3ccno3)c2)c[nH]1`?
TDP1 cell noCPT: 7.3µM*; HT1080 IDH1KD tx: -5%; IL1B secr inh: 26; DT40 TDP1 CPT: 12µM*; HT1080-NT tox: 2%

What do the screens show for `CC(C)(C)c1cc(/C=C(\C#N)C(N)=S)cc(C(C)(C)C)c1O`?
TDP1 cell noCPT: 0.71µM*; DT40 TDP1 CPT: 0.56µM*

What do the screens show for `COc1cccc(C2=NOC(C(=O)Nc3cccc(C(C)=O)c3)C2)c1OC` (stereo unspecified)?
TDP1 cell noCPT: inconclusive; HT1080 IDH1KD tx: -3%; IL1B secr inh: -16; DT40 TDP1 CPT: inconclusive; HT1080-NT tox: 1%

How did Cc1csc(N(C(=O)c2ccccc2F)c2ccccc2)n1 do in these assays?
TDP1 cell noCPT: 10µM*; HT1080 IDH1KD tx: -4%; IL1B secr inh: 11; DT40 TDP1 CPT: 23µM*; HT1080-NT tox: 0%

How did O=C(Nc1ccn(CCCN2CCC(N3CCOCC3)CC2)c(=O)n1)OCc1ccccc1 do in these assays?
TDP1 cell noCPT: -10%; HT1080 IDH1KD tx: 1%; IL1B secr inh: 0; DT40 TDP1 CPT: -16%; HT1080-NT tox: -3%

Results for CN(C)CCCN(C(=O)c1ccco1)c1nc2cc3c(cc2s1)OCO3 ?
TDP1 cell noCPT: 5.2µM*; HT1080 IDH1KD tx: inconclusive; IL1B secr inh: inconclusive; DT40 TDP1 CPT: 3.7µM*; HT1080-NT tox: inconclusive

What do the screens show for `O=C(CNC(=O)c1ccc(Cl)cc1)OCc1cc(=O)n2nc(C3CC3)sc2n1`?
TDP1 cell noCPT: -5%; DT40 TDP1 CPT: 5%

Results for O=C1C=CC(=Nc2cccc3c2C(=O)c2ccccc2-3)O1 ?
TDP1 cell noCPT: inconclusive; HT1080 IDH1KD tx: -53%; IL1B secr inh: -93*; DT40 TDP1 CPT: -82%; HT1080-NT tox: 0%

How did O=C(N/N=C/c1cc2c(cc1Br)OCO2)c1ccccn1 do in these assays?
TDP1 cell noCPT: inconclusive; HT1080 IDH1KD tx: -16%; IL1B secr inh: -7; DT40 TDP1 CPT: -8%; HT1080-NT tox: 1%

What do the screens show for `O=C1CC(=Nc2ccc([N+](=O)[O-])cc2)NN1c1c(Cl)cc(Cl)cc1Cl`?
TDP1 cell noCPT: 26µM*; HT1080 IDH1KD tx: -15%; IL1B secr inh: -74*; DT40 TDP1 CPT: inconclusive; HT1080-NT tox: -15%

How did Cc1ccc(NC(=O)COc2ccccc2)cc1Cl do in these assays?
TDP1 cell noCPT: -29%; HT1080 IDH1KD tx: 14%; IL1B secr inh: -51*; DT40 TDP1 CPT: 30%; HT1080-NT tox: 21%

Results for CC(C)(C)c1ccc(OCCCNC2CCCC2)cc1 ?
TDP1 cell noCPT: 29µM*; HT1080 IDH1KD tx: inconclusive; IL1B secr inh: -67*; DT40 TDP1 CPT: inconclusive; HT1080-NT tox: inconclusive

What do the screens show for `CN(CC(=O)O)Cc1nc2ccccc2[nH]1`?
TDP1 cell noCPT: 8%; HT1080 IDH1KD tx: 6%; IL1B secr inh: 22; DT40 TDP1 CPT: 3%; HT1080-NT tox: 1%

Screening results (PubChem BioAssay)
